This is an account of results in PubChem BioAssay AID588398 (Broad Institute, 2011).

Screen size: about 1,200 compounds; about 110 (9.2%) were called active. Not shown: some 8% with an inconclusive outcome.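 Rule for the calls: active = pathway reporter half-maximal dose under half the control reporter's, or control reporter unaffected while pathway reporter is inhibited; inconclusive = either signal flat at 30 to 70% inhibition or poorly fitted; inactive = the rest.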 The list is a sample of the results. Results with a measured potency or affinity are listed apart.

This assay can be described thus: LMP1 TES1 pathway selectivity over dsRED control – imaging, HEK293T, dual-color eGFP/dsRED, cherry-picks, selectivity assay for LMP1 NF-kB inhibitor project, dose response (AID 588398). The conditions noted are these: 48 h; HEK293T Tet-On dsRED counter-screen channel, at 19.5 µM (top of the series). (The purpose of a counterscreen is to sort out artefacts and off-target activity.)
Take `CC1CC(C)CN(S(=O)(=O)c2ccc(NC(=O)CCN3C(=O)C4CC=CCC4C3=O)cc2)C1` (stereo not given): the molecule was classed as inactive. The entry for `CCN(CC)S(=O)(=O)c1cccc(-n2c(O)c(C=Nc3ccccc3C(=O)O)c3ccccc3c2=O)c1` is “inactive”; for `Cc1ccc(CN2C(=O)CCC2C(=O)NCCCN2CCC(C)CC2)cc1` (stereo not given) it is “inactive”. The value for `Cn1cc(SCC(=O)NCC2CCCO2)c2ccccc21` (stereo not given) was “inactive”; that for `O=Cc1ccc(-c2cccs2)s1` was “inactive”.

For `COc1ccc(NC(=O)CCS(=O)(=O)c2ccc3c(c2)CCN3C(C)=O)cc1`, the call was inactive. The value for `C=CCn1c(C)c(C(C)=O)c(N2CCN(C(c3ccccc3)c3ccccc3)CC2)nc1=S` was “inactive”; that for `O=C(N/N=C/c1cccs1)c1n[nH]c2c1CCCC2` was “inactive”. Turning to `COc1cc2oc(=O)cc(-c3ccc(-c4ccc(N(C)C)cc4)cc3)c2c(OC)c1OC`, the molecule was called inactive. The entry for `COc1ccc(C=Cc2ccc3ccccc3n2)c(OC)c1` is “inactive”.

Take `COc1ccc(C(=O)NCCNc2nc3cc(C)c(C)cc3cc2C)cc1`: the molecule was called inactive. As to `O=C(c1sc2cc([N+](=O)[O-])ccc2c1Cl)N1CCOCC1`, the molecule was classed as inactive.

With `O=C(N/N=C/c1sc2ccccc2c1O)c1cccc2ccccc12`, the result was inactive. The value for `COc1cccc(C(=O)CC(=O)C(=O)Nc2ccc(C)cc2Cl)c1` was “inactive”; that for `COc1ccc(NC2=NCC(Cc3ccc(Br)cc3)S2)cc1` (stereo not given) was “inactive”; that for `O=C(O)c1ccc(C=NNC(=O)c2cccc3ccccc23)cc1` was “inactive”.

`O=C(N/N=C/c1ccc(O)cc1O)c1ccc(CN2C(=O)c3cccc4cccc2c34)cc1`: the molecule was called inactive. The entry for `O=c1oc2ccccc2c(O)c1/C=N/c1ccccn1` is “inactive”; for `Cc1nnc(NC(=O)CSc2nnc(Cc3cccn3C)n2CCc2ccccc2)s1` it is “inactive”; for `COc1ccc(O)c(/C=N/NC(=O)c2ccc(OCc3cccc(Br)c3)cc2)c1` it is “inactive”. For `Cc1cccc(/C=N/NC(=O)CNc2cccc3ccccc23)n1`, the outcome was inactive. The entry for `CCOc1ccc(OCc2cccc(C(=O)N3CCCC3)c2)cc1` is “inactive”; for `O=C(O)c1c2c(nc3ccccc13)/C(=C/c1ccc(O)cc1)CC2` it is “inactive”. For the molecule `O=[N+]([O-])c1ccc(O)c(/C=N/Nc2ncnc3c2cnn3-c2ccccc2)c1`, the result was inactive.

In the case of `COc1cccc(/C=N/Nc2ncnc(Cl)c2N)c1O`, the molecule was called inactive. The value for `O=C(/C=C/Nc1cccc(C(F)(F)F)c1)C(F)(F)F` was “inactive”; that for `Cc1ccc(C(=O)Nc2ccc3ncccc3c2)cc1` was “inactive”; that for `CSc1ccccc1OCc1cc(C(=O)N2CCC[C@H]2C(N)=O)no1` was “inactive”.

As for `Cc1nnc(SCC(=O)N2CCC(c3noc4ccc(F)cc34)CC2)s1`, the result was inactive. In the case of `NC(=O)c1sc2nc3c(c(-c4cccs4)c2c1N)CCCCC3`, the outcome was inactive.

In the case of `S=C1SCN(Cc2ccccc2)CN1Cc1ccco1`, the molecule was called inactive. The value for `O=C1c2ccccc2C(O)N1Cc1ccccc1` (stereo not given) was “inactive”. The entry for `Cc1[nH]n(-c2ccc(Br)cc2)c(=O)c1/C=N/NC(=O)c1ccccc1` is “inactive”; for `Cc1cc(C(=O)CSc2nnc(-c3cccs3)o2)c(C)n1-c1ccccc1` it is “inactive”; for `CC1=C(C(=O)OCc2ccc3c(c2)OCO3)C(c2ccc(Cl)cc2)NC(=O)N1` (stereo not given) it is “inactive”.

`CC(=O)Oc1ccc(C(=O)Nc2cccnc2)cc1`: the molecule was classed as inactive. For the molecule `O=C(O)c1cccc(Nc2ccnc(Nc3cccc(C(=O)O)c3)n2)c1`, the outcome was inactive.

Turning to `O=C(CN1C(=O)c2ccccc2S1(=O)=O)Nc1ncc(Cl)cc1Cl`, the outcome was inactive. `Oc1[nH]c2ccccc2c1N=Nc1c(F)c(F)c(Cl)c(F)c1F`: the molecule was classed as inactive.

For `CN(C)c1ccc(-c2nc3ccccc3n2C)cc1`, the molecule was classed as inactive. Take `COc1ccc(C(=O)N=c2nc3ccccn3s2)cc1`: the call was inactive. The entry for `COc1ccc(C(Nc2ccccn2)c2oc(CO)cc(=O)c2O)cc1` (stereo not given) is “inactive”; for `C[C@@H]1CN([C@@H](C)CO)C(=O)c2cc(NC(=O)Nc3ccccc3)ccc2O[C@H]1CN(C)C(=O)Nc1cccc2ccccc12` it is “inactive”; for `CCCC(=O)NC(c1ccc(C(C)C)cc1)c1ccc2cccnc2c1O` (stereo not given) it is “inactive”. For `CCC(=O)NC(c1ccc(C)cc1)c1ccc2cccnc2c1O` (stereo not given), the result was inactive. The entry for `CCCCC(=O)NC(c1ccc(OC)c(OC)c1)c1ccc2cccnc2c1O` (stereo not given) is “inactive”.

As to `CCCC(=O)NC(c1ccc(C)cc1)c1ccc2cccnc2c1O` (stereo not given), the outcome was inactive. The entry for `COc1cccc(C2=CC(=O)C[C@H](c3ccc4c(c3)OCO4)C2)c1` is “inactive”; for `C[C@@H]1CN([C@@H](C)CO)S(=O)(=O)c2ccc(/C=C/c3ccccc3)cc2O[C@@H]1CN(C)Cc1ccc(C(=O)O)cc1` it is “inactive”; for `CCCCCN=Cc1c(C)[nH]n(-c2nc3ccccc3s2)c1=O` it is “inactive”.

`O=C(OCc1nc2ccccc2s1)[C@@H]1CCCN1S(=O)(=O)c1ccccc1F`: the result was inactive.

As to `CCOc1ccc(N(C(C)C(=O)N2CCCCCC2)S(C)(=O)=O)cc1` (stereo not given), the molecule was classed as inactive. For the molecule `CCSc1nnc(NC(=O)CSc2nnc(-c3c[nH]c4ccccc34)n2CC)s1`, the molecule was classed as inactive. The entry for `O=C(/C=C1\NC2(CCCC2)Cc2ccccc21)C(=O)N/N=C/c1ccccc1O` is “inactive”; for `CCSc1nc2ccc(OC)cc2cc1C#N` it is “inactive”.

Take `O=C(C1CCCCC1)N1CCN(c2ncccn2)CC1`: the molecule was classed as inactive. The value for `COC(=O)c1[nH]c2ccc(C)cc2c1NC(=O)NC1CCCCC1` was “inactive”; that for `O=C1c2ccccc2C(=O)c2cc(N3CCCCC3)ccc21` was “inactive”; that for `N/C(=N\OC(=O)c1ccccc1)c1ccccn1` was “inactive”. Regarding `O=C(Nc1ccc(Cl)cc1)Nc1nnc(CSCc2ccc(Cl)cc2)s1`, the result was inactive. On to `Nc1ccn(C2CCCO2)c(=O)n1` (stereo not given), for which the call was inactive. In the case of `COc1ccc(C(=O)Nc2nnc(SCC(=O)NC3CC3)s2)cc1`, the molecule was called inactive.

As for `CCOc1ccc(C(=O)Nc2nnc(SCC(=O)NCC3CCCO3)s2)cc1` (stereo not given), the molecule was classed as inactive.

Consider `CSc1nc(C)cc(C)c1C#N`, for which the result was inactive. For `COC(=O)[C@@]1(C)[C@H]2C(=O)N(Cc3ccccc3)C(=O)[C@H]2[C@H]2CN=C(SCc3ccc(Cl)cc3)N21`, the call was inactive. The value for `Cc1cccc(NC(=O)c2cnc3ccccn3c2=O)c1` was “inactive”; that for `COCCNC(=O)C1CCC(CNS(=O)(=O)c2ccccc2)CC1` (stereo not given) was “inactive”; that for `NC(=S)NN=Cc1nccc2c(C(F)(F)C(F)(F)C(F)(F)F)cccc12` was “inactive”.

`NC(=S)NN=Cc1nccc2c(C(F)(F)F)cccc12`: the outcome was inactive. On to `O=C(Nc1ccccc1)c1cn2ccccc2n1`, for which the outcome was inactive. The value for `COC(=O)CSc1ncnc2c1sc1nc3c(cc12)COC(C)(C)C3` was “inactive”; that for `C[C@H](NC(=O)N1CCn2c1nc1ccccc12)C(=O)NCC1CCCO1` (stereo not given in full) was “inactive”. The value for `CCN(C(=O)c1cc(OC)c(OC)c(OC)c1)C1CCCCC1` was “inactive”; that for `CCOC(=O)c1c(CSc2nc(C)cc(C)c2C#N)n(C)c2cc(Br)c(OC(C)=O)cc12` was “inactive”. `CCCc1c(C(=O)N/N=C(\C)c2ccccn2)nnn1-c1nonc1N`: the call was inactive.

Take `CC(=NNC(=S)N1CCCCC1)c1cccc(C)n1`: the result was inactive. With `CC(=NNC(=S)N1CCCCCC1)c1cccc2cccnc12`, the outcome was inactive. The entry for `COC(=O)c1ccc(COc2ccccc2/C=C/C(=O)c2ccc(OCC(=O)O)cc2)cc1` is “inactive”.

`COC(=O)c1ccccc1NC(=O)CC(=O)Nc1ccccc1C(=O)OC`: the call was inactive. Take `COc1cccc(C(=O)N2CCN(c3nc4cc(C)cc(C)c4cc3C#N)CC2)c1`: the molecule was classed as inactive. The entry for `Cc1cc(=O)[nH]c(NN=Cc2cc(Br)ccc2O)n1` is “inactive”; for `COc1ccc(N2C(=O)C(=O)/C(=C(/O)c3ccc(C)cc3)C2c2cccnc2)cc1` (stereo not given) it is “inactive”; for `CCCC(=O)C1=C(O)C(C(=O)OC)C(C)(C)CC1=Nc1ccncc1` (stereo not given) it is “inactive”. With `Cc1csc(N=Nc2ccc(N(C)C)cc2)[n+]1[O-]`, the call was inactive.

`Cc1ccc2c(c1)N(CC(=O)N1CCCC1)C(=O)c1cccnc1O2`: the outcome was inactive.

In the case of `COc1ccccc1N1CCN(C(=O)CCC(=O)N2CCN(c3ccc(F)cc3)CC2)CC1`, the outcome was inactive.

For the molecule `O=C(CSc1nnc(NC(=O)c2ccc3c(c2)OCO3)s1)NCc1ccco1`, the molecule was classed as inactive. In the case of `C/C(=N/NC(=O)c1cc(C2CC2)[nH]n1)c1cccs1`, the molecule was classed as inactive. The value for `Cn1c(/C=C/c2ccccc2)nc2ccccc21` was “inactive”.

With `COc1cccc(/C=N/NC(=O)c2[nH]nc3c2CCc2ccccc2-3)c1O`, the molecule was classed as inactive. The entry for `Cc1ccc2[nH]c(C(=O)N/N=C/c3ccccc3O)c(C)c2c1` is “inactive”; for `Cn1c(=O)c2c(ncn2CC(=O)Nc2cc(S(=O)(=O)N3CCCCC3)ccc2O)n(C)c1=O` it is “inactive”. On to `COc1ccc(CCNC(=O)CSc2ccsc2[N+](=O)[O-])cc1OC`, for which the outcome was inactive. Consider `COC(=O)C(NS(=O)(=O)c1ccc(N2CCCC2=O)cc1)c1ccccc1` (stereo not given), for which the molecule was classed as inactive. As to `CC(C)(C)c1nc2c(s1)CCc1onc(-c3ccc(Br)cc3)c1-2`, the molecule was classed as inactive. Regarding `CN(C)c1ccc(C=Cc2ccnc3c(O)cccc23)cc1`, the molecule was classed as inactive. As for `COc1ccc(S(=O)(=O)N2CCN(CC(=O)Nc3ccc(C)c(F)c3)CC2)cc1`, the molecule was classed as inactive. As to `Cc1cnc(NC(=O)c2ccccn2)s1`, the molecule was called inactive. The entry for `CC(=NNC(=S)Nc1ccccc1)c1ccccn1` is “inactive”. The entry for `CC(=NNC(=S)Nc1ccccc1Cl)c1ccccn1` is “inactive”; for `C/C(=N/NC(=O)c1ccc(C(C)(C)C)cc1)c1ccccn1` it is “inactive”. The entry for `CCOc1cc(C(=O)OC(C)C(=O)Nc2ncc(Cl)cc2Cl)ccc1OCC(=O)N1CCOCC1` (stereo not given) is “inactive”. Turning to `CCCCCC(=O)N1C[C@@H](O)[C@H](n2cc(C3CC3)nn2)C[C@@H]1c1ccc(C)cc1`, the molecule was classed as inactive. The value for `O=C(Nc1cnc2ccccn2c1=O)c1ccc(Cl)cc1Cl` was “inactive”.

On to `O=C(O)/C=C/c1ccc2ccccc2n1`, for which the molecule was classed as inactive. The entry for `Cc1cc(C)nc(N/C(=N\S(=O)(=O)Cc2ccccc2)Nc2ccccc2Br)n1` is “inactive”. For `O=C1OCC2=C1C(c1ccc3c(c1)OCO3)c1cc3c(cc1O2)OCO3` (stereo not given), the molecule was classed as inactive.

On to `Cc1cccc(C)c1Nc1nc2ccccc2o1`, for which the result was inactive.

Take `Cc1nc(Nc2nc3ccccc3o2)nc2c1CCC2`: the call was inactive. Turning to `O=[N+]([O-])c1ccc2ncnc(N3CCN(Cc4ccc5c(c4)OCO5)CC3)c2c1`, the molecule was classed as inactive.

`CC(=C/c1ccccc1)/C=N/n1c(-c2ccncc2)n[nH]c1=S`: the outcome was inactive. The value for `CCOC(=O)c1ccc(NC(=O)CSc2nc(N3CCOCC3)nc(N3CCOCC3)n2)cc1` was “inactive”; that for `Cc1ccc(S(=O)(=O)N2c3ccccc3-c3c(ssc3=S)C2(C)C)cc1` was “inactive”; that for `Cc1cccc(-n2ncc3c(N4CCOCC4)ncnc32)c1` was “inactive”. The entry for `O=C(Cc1cccc2ccccc12)Nc1ccc(-c2cc3ccccc3oc2=O)cc1` is “inactive”.
